# From PubChem BioAssay AID1159580 (chemical genetic matrix, 2015)
# “And” between values parts separate entries of the source, which are not always exact repeats. Identical values can stand only once. The whole screen tested about 5,500 compounds, of which about 2,000 (36%) were called active. Roughly 18% stayed inconclusive and do not appear here. This is one part of the list. A number with no mark means an inactive call. Rule as the data show it: active = normalized growth mostly below about 0.91 (no sharp cut-off); inconclusive = no clear call, values can overlap the other calls; inactive = mostly above about 0.92. Where a SMILES comes first, the peptide text is derived from it. [ ]: non-standard residue; d: D form. Orn = NCCC[CH](N)C(=O)O
# Assay: chemical genetic growth profiling, strain panel (AID 1159580);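 also: tested at 20 µM; growth read once vehicle control cultures reached saturation at 30 °C; 1 = growth at the plate median or of vehicle wells; lower values mean less growth of the strain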
# Details: S. cerevisiae deletion strains, growth OD
compound,measurement,setting,value
CC(C)CC1NC(=O)C(CCCN)NC(=O)C(C(C)C)NC(=O)C2CCCN2C(=O)C(Cc2ccccc2)NC(=O)C(CC(C)C)NC(=O)C(CCCN)NC(=O)C(C(C)C)NC(=O)C2CCCN2C(=O)C(Cc2ccccc2)NC1=O (stereo unspecified) (cyclo(FPV[Orn]LFPV[Orn]L); configuration not given here),normalized growth,"locus YAL013W, strain DEP1, hits give low values",1.01
same,normalized growth,"locus YAL021C, strain ccr4, hits give low values",0.995
same,normalized growth,"locus YAL026C, strain drs2, hits give low values",0.911
same,normalized growth,"locus YAL030W, strain snc1, hits give low values",1.03
same,normalized growth,"locus YBL061C, strain skt5, hits give low values",1.02
same,normalized growth,"locus YBR009C, strain hhf1, hits give low values",1.01
same,normalized growth,"locus YBR021W, strain FUR4, hits give low values",0.931
same,normalized growth,"locus YBR023C, strain chs3, hits give low values",1.01
same,normalized growth,"locus YBR171W, strain sec66, hits give low values",1.07
same,normalized growth,"locus YBR229C, strain ROT2, hits give low values",1.01
same,normalized growth,"locus YBR231C, strain swc5, hits give low values",0.934
same,normalized growth,"locus YBR279W, strain paf1, hits give low values",1.02
same,normalized growth,"locus YCL011C, strain gbp2, hits give low values",1.02
same,normalized growth,"locus YCL016C, strain dcc1, hits give low values",1
same,normalized growth,"locus YCL029C, strain bik1, hits give low values",0.986
same,normalized growth,"locus YCL061C, strain MRC1, hits give low values",1.03
same,normalized growth,"locus YCL069W, strain vba3, hits give low values",1.03
same,normalized growth,"locus YCR088W, strain abp1, hits give low values",1.03
same,normalized growth,"locus YDL005C, strain med2, hits give low values",1.02
same,normalized growth,"locus YDL035C, strain GPR1, hits give low values",0.992
same,normalized growth,"locus YDL040C, strain nat1, hits give low values",1.02
same,normalized growth,"locus YDL074C, strain BRE1, hits give low values",0.964
same,normalized growth,"locus YDL101C, strain DUN1, hits give low values",1
same,normalized growth,"locus YDL134C, strain PPH21, hits give low values",1.01
same,normalized growth,"locus YDL185W, strain tfp1, hits give low values",0.249 (active)
same,normalized growth,"locus YDL192W, strain arf1, hits give low values",0.104 (active)
same,normalized growth,"locus YDR001C, strain nth1, hits give low values",1.03
same,normalized growth,"locus YDR069C, strain doa4, hits give low values",0.905
same,normalized growth,"locus YDR101C, strain arx1, hits give low values",0.998
same,normalized growth,"locus YDR137W, strain rgp1, hits give low values",0.307 (active)
same,normalized growth,"locus YDR150W, strain NUM1, hits give low values",1.02
same,normalized growth,"locus YDR159W, strain sac3, hits give low values",1.02
same,normalized growth,"locus YDR162C, strain NBP2, hits give low values",1.01
same,normalized growth,"locus YDR195W, strain ref2",0.363 (active)
same,normalized growth,"locus YDR297W, strain sur2, hits give low values",1.03
same,normalized growth,"locus YDR318W, strain mcm21, hits give low values",1.01
same,normalized growth,"locus YDR334W, strain swr1, hits give low values",1.02
same,normalized growth,"locus YDR335W, strain msn5, hits give low values",1.05
same,normalized growth,"locus YDR388W, hits give low values",0.989
same,normalized growth,"locus YDR392W, strain spt3, hits give low values",0.963
same,normalized growth,"locus YDR502C, strain sam2, hits give low values",0.997
same,normalized growth,"locus YEL003W, strain gim4, hits give low values",1.01
same,normalized growth,"locus YEL037C, strain rad23, hits give low values",1.04
same,normalized growth,"locus YEL061C, strain CIN8 (second series), hits give low values",1.04
same,normalized growth,"locus YEL061C, strain CIN8, hits give low values",1.02
same,normalized growth,"locus YER015W, strain faa2, hits give low values",1.01
same,normalized growth,"locus YER016W, strain bim1, hits give low values",1.03
same,normalized growth,"locus YER110C, hits give low values",0.987
same,normalized growth,"locus YER111C, strain swi4, hits give low values",1.05
same,normalized growth,"locus YER155C, strain BEM2 (second series), hits give low values",0.775 (active)
same,normalized growth,"locus YER155C, strain BEM2, hits give low values",0.991
same,normalized growth,"locus YER167W, strain BCK2, hits give low values",1.02
same,normalized growth,"locus YFR010W, strain ubp6, hits give low values",1.01
same,normalized growth,"locus YGL078C, strain dbp3, hits give low values",0.993
same,normalized growth,"locus YGL167C, strain pmr1, hits give low values",1.04
same,normalized growth,"locus YGL173C, strain kem1, hits give low values",1.02
same,normalized growth,"locus YGL227W, strain vid30, hits give low values",1.05
same,normalized growth,"locus YGL240W, strain doc1, hits give low values",0.992
same,normalized growth,"locus YGL248W, strain PDE1, hits give low values",1.01
same,normalized growth,"locus YGL253W, strain hxk2, hits give low values",1.03
same,normalized growth,"locus YGR078C, strain PAC10, hits give low values",1.07
same,normalized growth,"locus YGR135W, strain pre9, hits give low values",0.981
same,normalized growth,"locus YGR229C, strain SMI1, hits give low values",0.844
same,normalized growth,"locus YGR252W, strain gcn5, hits give low values",0.924
same,normalized growth,"locus YHR013C, strain ard1, hits give low values",1.1
same,normalized growth,"locus YHR027C, strain rpn1, hits give low values",1.05
same,normalized growth,"locus YHR030C, strain SLT2, hits give low values",1 and 0.948
same,normalized growth,"locus YHR079C, strain IRE1 (second series), hits give low values",1.01
same,normalized growth,"locus YHR079C, strain IRE1, hits give low values",0.993
same,normalized growth,"locus YHR094C, strain hxt1, hits give low values",1.01
same,normalized growth,"locus YHR129C, strain ARP1, hits give low values",1.02
same,normalized growth,"locus YHR142W, strain chs7, hits give low values",1.02
same,normalized growth,"locus YIL066C, strain RNR3, hits give low values",0.999
same,normalized growth,"locus YIL073C, strain SPO22, hits give low values",1.52 [resistant] (active)
same,normalized growth,"locus YIL125W, strain kgd1, hits give low values",1
same,normalized growth,"locus YIR030C, strain dcg1, hits give low values",1
same,normalized growth,"locus YJL092W, strain hpr5, hits give low values",1.04
same,normalized growth,"locus YJL095W, strain BCK1 (second series), hits give low values",1.02
same,normalized growth,"locus YJL095W, strain BCK1, hits give low values",0.965 and 0.972
same,normalized growth,"locus YJL115W, strain asf1, hits give low values",1.07
same,normalized growth,"locus YJL129C, strain trk1, hits give low values",1.01
same,normalized growth,"locus YJL134W, strain LCB3, hits give low values",1.01
same,normalized growth,"locus YJL154C, strain vps35, hits give low values",1.01
same,normalized growth,"locus YJL164C, strain tpk1, hits give low values",1.03
same,normalized growth,"locus YJL166W, strain qcr8, hits give low values",1.02
same,normalized growth,"locus YJL168C, strain set2, hits give low values",1
same,normalized growth,"locus YJL187C, strain SWE1 (second series), hits give low values",0.992
same,normalized growth,"locus YJL187C, strain SWE1, hits give low values",1.04
same,normalized growth,"locus YJR043C, strain POL32, hits give low values",0.983
same,normalized growth,"locus YJR066W, strain TOR1, hits give low values",0.935
same,normalized growth,"locus YJR075W, strain HOC1, hits give low values",1.01
